Source: the supplement of paper PMC10849652
About 7,900 targets were measured; listed, in parts, are those with a hit and a random draw of the rest. About 0.6% of all pairs of compound and target were hits. Unmarked numbers belong to inactive results.

Experiments:
Test in all cases: log2 fold change, soluble protein after heating vs DMSO (PISA); higher = thermal stabilisation; K562 cells, 10 uM, 30 min; active = over 0.2 and 3.5 SD of the protein, either way, in both replicates (recomputed)
[1] = compound: CS(=O)(=O)c1ccc(-c2cnc(N)c(C(=O)Nc3ccccc3)n2)cc1
Method in brief: (§1)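 K562 cells at 2×10^6 cells/mL were treated with 10 μM compound for 30 min. Aliquots were heated for 3 min across 48°C-58°C, pooled, and extracted in PBS with 0.5% NP-40 at 4°C; soluble protein was the supernatant after 21,000xg for 90 min. Soluble protein was quantified by TMTpro 16plex LC-MS/MS with channel sums equalised, and reported as log2 fold change in thermal stability against DMSO controls, with values from duplicates.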

crizotinib = compound: C[C@@H](Oc1cc(-c2cnn(C3CCNCC3)c2)cnc1N)c1c(Cl)ccc(F)c1Cl [crizotinib]
Method in brief: as §1

[2] = compound: C[C@@H]1COCCN1C2=NC(=NC(=C2)C3(CC3)S(=O)(=O)C)C4=C5C=CNC5=CC=C4
Method in brief: as §1

[3] = compound: C[C@H](C1=CC=C(C=C1)C(=O)NC2=C3C=CNC3=NC=C2)N
Method in brief: as §1

duvelisib = compound: C[C@H](Nc1ncnc2nc[nH]c12)c1cc2cccc(Cl)c2c(=O)n1-c1ccccc1 [duvelisib]
Method in brief: as §1

gandotinib = compound: Cc1cc(Nc2cc(CN3CCOCC3)c3nc(C)c(Cc4ccc(Cl)cc4F)n3n2)n[nH]1 [gandotinib]
Method in brief: as §1

tozasertib = compound: Cc1cc(Nc2cc(N3CCN(C)CC3)nc(Sc3ccc(NC(=O)C4CC4)cc3)n2)n[nH]1 [tozasertib]
Method in brief: as §1

[4] = compound: Cc1cc(SCc2sc(-c3ccc(C(F)(F)F)cc3)nc2C)ccc1OCC(=O)O
Method in brief: as §1

doramapimod = compound: Cc1ccc(-n2nc(C(C)(C)C)cc2NC(=O)Nc2ccc(OCCN3CCOCC3)c3ccccc23)cc1 [doramapimod]
Method in brief: as §1

ispinesib = compound: Cc1ccc(C(=O)N(CCCN)[C@@H](c2nc3cc(Cl)ccc3c(=O)n2Cc2ccccc2)C(C)C)cc1 [ispinesib]
Method in brief: as §1

Chain of UniProt Q7Z3V4 (Q7Z3V4 whole entry, looked up): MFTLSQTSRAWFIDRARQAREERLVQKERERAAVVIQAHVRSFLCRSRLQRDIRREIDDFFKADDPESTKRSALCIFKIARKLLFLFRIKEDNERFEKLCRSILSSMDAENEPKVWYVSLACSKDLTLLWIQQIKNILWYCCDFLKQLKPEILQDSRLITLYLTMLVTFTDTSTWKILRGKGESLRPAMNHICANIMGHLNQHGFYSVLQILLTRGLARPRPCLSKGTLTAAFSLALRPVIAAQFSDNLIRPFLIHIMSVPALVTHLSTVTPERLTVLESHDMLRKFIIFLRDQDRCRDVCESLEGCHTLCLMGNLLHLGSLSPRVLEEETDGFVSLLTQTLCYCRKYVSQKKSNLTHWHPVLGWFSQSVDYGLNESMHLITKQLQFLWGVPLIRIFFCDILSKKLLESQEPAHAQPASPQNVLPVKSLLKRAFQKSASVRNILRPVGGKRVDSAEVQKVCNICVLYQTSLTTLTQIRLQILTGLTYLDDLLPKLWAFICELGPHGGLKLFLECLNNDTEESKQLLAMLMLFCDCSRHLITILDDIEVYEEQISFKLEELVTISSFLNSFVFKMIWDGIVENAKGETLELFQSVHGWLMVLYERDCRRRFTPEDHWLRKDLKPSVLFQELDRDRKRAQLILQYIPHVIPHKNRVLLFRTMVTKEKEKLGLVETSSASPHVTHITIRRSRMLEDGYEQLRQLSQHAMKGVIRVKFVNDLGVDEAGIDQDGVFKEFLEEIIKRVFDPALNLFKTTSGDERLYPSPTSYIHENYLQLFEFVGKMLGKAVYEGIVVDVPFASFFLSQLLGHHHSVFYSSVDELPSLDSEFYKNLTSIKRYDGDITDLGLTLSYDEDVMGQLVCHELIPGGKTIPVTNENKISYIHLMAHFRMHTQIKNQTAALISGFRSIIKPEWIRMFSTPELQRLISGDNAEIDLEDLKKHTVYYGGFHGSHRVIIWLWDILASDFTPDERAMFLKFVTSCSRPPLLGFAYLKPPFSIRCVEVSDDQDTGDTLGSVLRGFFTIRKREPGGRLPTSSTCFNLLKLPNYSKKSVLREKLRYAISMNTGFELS
Chain of UniProt O60763 (O60763 whole entry, looked up): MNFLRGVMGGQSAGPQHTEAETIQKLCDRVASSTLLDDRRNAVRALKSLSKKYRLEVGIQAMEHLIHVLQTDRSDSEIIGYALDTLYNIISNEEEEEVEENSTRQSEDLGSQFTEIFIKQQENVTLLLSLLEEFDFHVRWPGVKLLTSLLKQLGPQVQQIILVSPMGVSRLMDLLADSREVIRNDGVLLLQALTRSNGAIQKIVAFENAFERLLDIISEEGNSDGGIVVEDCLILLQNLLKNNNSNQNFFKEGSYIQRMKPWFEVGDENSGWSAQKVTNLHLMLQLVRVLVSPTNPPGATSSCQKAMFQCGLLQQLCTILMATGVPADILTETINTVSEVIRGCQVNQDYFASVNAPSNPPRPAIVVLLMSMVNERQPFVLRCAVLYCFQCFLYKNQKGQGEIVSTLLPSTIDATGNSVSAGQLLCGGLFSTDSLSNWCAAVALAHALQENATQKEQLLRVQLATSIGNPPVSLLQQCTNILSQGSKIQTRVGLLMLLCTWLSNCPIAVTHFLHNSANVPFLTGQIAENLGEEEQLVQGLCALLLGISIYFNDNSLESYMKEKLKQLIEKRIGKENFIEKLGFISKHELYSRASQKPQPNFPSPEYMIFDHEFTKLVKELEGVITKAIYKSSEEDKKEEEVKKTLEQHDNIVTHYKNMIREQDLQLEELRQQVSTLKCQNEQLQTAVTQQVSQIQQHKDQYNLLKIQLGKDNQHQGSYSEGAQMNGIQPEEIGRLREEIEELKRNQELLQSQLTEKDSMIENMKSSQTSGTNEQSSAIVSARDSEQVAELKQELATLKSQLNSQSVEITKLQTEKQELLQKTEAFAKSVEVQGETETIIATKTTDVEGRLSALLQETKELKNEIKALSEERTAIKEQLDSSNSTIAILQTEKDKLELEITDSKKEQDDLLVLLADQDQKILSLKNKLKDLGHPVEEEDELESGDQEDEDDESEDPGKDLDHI
Chain of UniProt Q9Y6I4 (Q9Y6I4 whole entry, looked up): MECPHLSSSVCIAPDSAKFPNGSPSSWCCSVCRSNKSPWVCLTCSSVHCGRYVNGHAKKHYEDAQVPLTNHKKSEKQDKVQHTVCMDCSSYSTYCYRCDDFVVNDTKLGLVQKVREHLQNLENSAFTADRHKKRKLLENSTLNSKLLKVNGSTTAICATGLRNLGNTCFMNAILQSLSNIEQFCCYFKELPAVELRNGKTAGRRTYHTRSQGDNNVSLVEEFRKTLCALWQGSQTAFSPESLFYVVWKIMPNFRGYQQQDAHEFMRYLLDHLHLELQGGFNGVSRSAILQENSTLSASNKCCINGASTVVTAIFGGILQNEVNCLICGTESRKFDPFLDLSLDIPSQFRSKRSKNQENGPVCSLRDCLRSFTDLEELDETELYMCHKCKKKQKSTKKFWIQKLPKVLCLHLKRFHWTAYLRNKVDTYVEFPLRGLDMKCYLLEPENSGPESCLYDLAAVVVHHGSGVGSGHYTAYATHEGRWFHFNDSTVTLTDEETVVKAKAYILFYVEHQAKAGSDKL
Chain of UniProt Q6PID6 (Q6PID6 whole entry, looked up): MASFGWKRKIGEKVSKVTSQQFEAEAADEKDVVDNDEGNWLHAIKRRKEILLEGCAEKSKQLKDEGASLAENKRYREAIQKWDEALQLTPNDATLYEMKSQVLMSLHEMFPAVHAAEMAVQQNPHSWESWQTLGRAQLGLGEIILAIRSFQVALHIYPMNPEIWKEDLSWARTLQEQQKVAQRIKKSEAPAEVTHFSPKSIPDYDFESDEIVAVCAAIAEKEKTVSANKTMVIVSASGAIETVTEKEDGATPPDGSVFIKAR
Chain of UniProt Q9Y5L0 (Q9Y5L0 whole entry, looked up): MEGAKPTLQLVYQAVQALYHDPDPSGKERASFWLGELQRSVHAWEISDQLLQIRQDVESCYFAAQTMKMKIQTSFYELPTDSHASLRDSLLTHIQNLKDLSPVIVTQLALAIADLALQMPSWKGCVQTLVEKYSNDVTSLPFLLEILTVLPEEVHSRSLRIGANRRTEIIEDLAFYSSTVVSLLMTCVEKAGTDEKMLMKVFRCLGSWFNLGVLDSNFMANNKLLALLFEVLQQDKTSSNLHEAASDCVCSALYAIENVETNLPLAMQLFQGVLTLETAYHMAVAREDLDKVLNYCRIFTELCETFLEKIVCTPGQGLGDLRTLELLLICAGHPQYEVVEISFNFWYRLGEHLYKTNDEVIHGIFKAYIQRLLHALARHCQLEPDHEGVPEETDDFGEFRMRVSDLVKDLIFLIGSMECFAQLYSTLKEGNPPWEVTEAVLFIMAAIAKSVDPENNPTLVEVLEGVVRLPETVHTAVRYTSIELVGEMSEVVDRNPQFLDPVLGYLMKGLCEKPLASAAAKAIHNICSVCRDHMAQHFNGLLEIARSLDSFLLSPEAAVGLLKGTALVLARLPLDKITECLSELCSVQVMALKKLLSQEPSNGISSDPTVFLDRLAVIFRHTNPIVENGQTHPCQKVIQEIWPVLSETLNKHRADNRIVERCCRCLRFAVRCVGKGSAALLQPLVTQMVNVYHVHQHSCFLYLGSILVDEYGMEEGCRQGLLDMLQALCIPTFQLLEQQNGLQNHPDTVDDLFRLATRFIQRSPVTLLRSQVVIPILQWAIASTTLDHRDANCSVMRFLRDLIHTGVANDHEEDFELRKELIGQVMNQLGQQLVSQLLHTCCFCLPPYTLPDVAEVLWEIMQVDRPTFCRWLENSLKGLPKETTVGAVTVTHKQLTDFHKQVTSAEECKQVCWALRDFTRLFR
Chain of UniProt Q16763 (Q16763 whole entry, looked up): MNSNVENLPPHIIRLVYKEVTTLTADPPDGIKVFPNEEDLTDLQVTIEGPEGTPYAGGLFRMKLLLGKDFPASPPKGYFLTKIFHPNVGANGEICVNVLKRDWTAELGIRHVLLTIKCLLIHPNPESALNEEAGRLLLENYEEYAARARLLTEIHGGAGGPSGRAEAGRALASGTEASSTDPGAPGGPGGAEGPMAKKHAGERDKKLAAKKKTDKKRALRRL
Chain of UniProt Q6VEQ5 (Q6VEQ5 whole entry, looked up): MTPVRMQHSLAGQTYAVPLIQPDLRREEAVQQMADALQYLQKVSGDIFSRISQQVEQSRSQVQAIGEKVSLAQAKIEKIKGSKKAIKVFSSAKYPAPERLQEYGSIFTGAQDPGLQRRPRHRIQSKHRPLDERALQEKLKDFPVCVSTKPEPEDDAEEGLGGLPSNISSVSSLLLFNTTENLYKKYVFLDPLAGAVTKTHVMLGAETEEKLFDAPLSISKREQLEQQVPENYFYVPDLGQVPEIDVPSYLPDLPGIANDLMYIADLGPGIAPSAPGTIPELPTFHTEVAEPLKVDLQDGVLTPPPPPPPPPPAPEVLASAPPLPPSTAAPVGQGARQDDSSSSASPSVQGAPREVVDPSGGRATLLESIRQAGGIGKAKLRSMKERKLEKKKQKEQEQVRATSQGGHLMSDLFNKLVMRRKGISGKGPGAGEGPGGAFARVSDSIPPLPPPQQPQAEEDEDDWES
Chain of UniProt Q6NXR4 (Q6NXR4 whole entry, looked up): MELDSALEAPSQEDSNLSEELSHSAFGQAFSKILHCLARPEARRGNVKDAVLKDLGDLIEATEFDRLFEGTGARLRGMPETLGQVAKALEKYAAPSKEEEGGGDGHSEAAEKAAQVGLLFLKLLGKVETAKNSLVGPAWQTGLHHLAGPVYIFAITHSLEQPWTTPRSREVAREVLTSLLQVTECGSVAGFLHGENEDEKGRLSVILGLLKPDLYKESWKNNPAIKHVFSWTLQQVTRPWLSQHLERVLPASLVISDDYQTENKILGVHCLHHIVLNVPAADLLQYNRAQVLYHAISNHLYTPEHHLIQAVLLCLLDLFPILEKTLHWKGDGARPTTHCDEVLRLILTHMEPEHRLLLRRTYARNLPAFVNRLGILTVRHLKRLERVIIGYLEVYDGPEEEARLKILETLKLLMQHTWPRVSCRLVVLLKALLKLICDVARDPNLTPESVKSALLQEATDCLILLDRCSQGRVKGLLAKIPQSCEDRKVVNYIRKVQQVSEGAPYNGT
Chain of UniProt Q629K1 (Q629K1 whole entry, looked up): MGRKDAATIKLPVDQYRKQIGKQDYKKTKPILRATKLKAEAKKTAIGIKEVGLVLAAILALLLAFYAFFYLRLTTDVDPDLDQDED

Target | log2 fold change [1] | log2 fold change (crizotinib) | log2 fold change [2] | log2 fold change [3] | log2 fold change (duvelisib) | log2 fold change (gandotinib) | log2 fold change (tozasertib) | log2 fold change [4] | log2 fold change (doramapimod) | log2 fold change (ispinesib)
UGGT1 (UniProt Q9NYU2) | 0.013 | 0 | 0.012 | 0.009 | -0.005 | 0.005 | 0.008 | 0.016 | 0.017 | 0.012
UBE2S (UniProt Q16763) | 0.014 | 0.079 | 0.003 | -0.067 | 0.042 | -0.015 | 0.025 | 0.002 | 0.024 | 0.1
TRIQK (UniProt Q629K1) | 0.003 | 0.024 | 0.072 | 0.017 | 0.073 |  | -0.003 | -0.006 | 0.008 | 0.182
UBE3B (UniProt Q7Z3V4) | 0.106 | -0.133 | 0.254 | -0.108 | 0.141 |  | -0.109 | 0.021 | -0.055 | 0.178
WDR46, A0A0G2JJL1 | -0.119 | 0.086 | -0.581 |  | -0.157 |  | 0.198 | -0.125 | 0.236 | 
TRIM28 (UniProt Q13263) | -0.001 | 0.046 | 0.048 | -0.068 | 0.027 | -0.033 | 0.13 | 0.039 | -0.036 | -0.007
WDR18 (UniProt Q9BV38) | -0.023 | -0.008 | -0.022 | -0.102 | -0.012 | -0.021 | 0.022 | -0.009 | 0.026 | 0.027
TTC33 (UniProt Q6PID6) | 0.056 | -0.399 | -0.113 | 0.146 | 0.002 | -0.192 |  | -0.06 | -0.15 | -0.095
UBAP1 isoform 4 (UniProt Q9NZ09) | -0.003 | -0.008 | 0.07 | 0.023 | 0.052 | 0.009 | 0.399 | 0.082 | 0.044 | -0.046
TMEM263 (UniProt Q8WUH6) | 0.03 | -0.717 (active) | -0.029 | 0.018 | -0.007 | -0.385 | -0.019 | 0.046 | -0.075 | -0.936 (active)
WASH2P (UniProt Q6VEQ5) | -0.002 | -0.321 (active) | -0.017 | 0.021 | -0.02 | -0.03 | -0.071 | -0.038 | 0.041 | -0.358 (active)
UBAP2L isoform 5 (UniProt Q14157) | -0.028 | 0.051 | -0.07 | -0.007 | 0.035 | 0.007 | -0.013 | 0.016 | -0.038 | 0.026
TMEM177 (UniProt Q53S58) | 0.005 | 0.033 | 0.065 | 0.011 | 0.039 | 0.025 | 0.087 | 0.053 | -0.062 | -0.304 (active)
TMEM128 (UniProt Q5BJH2) | 0.001 | 0.234 | -0.062 | 0.025 | -0.009 |  | 0.06 | 0.016 | -0.138 | 0.021
TMEM179B (UniProt Q7Z7N9) | -0.005 | -0.167 | 0.101 | -0.165 |  | -0.138 | 0.032 |  | 0.071 | -0.099
WNK1 isoform 7 (UniProt Q9H4A3) | 0.022 | -0.061 | -0.027 | 0.03 | -0.016 | -0.032 | 0.001 | -0.018 | 0.001 | -0.044

Target | log2 fold change [1] | log2 fold change (crizotinib) | log2 fold change [2] | log2 fold change [3] | log2 fold change (duvelisib) | log2 fold change (gandotinib) | log2 fold change (tozasertib) | log2 fold change [4] | log2 fold change (doramapimod) | log2 fold change (ispinesib)
USO1 isoform 2 (UniProt O60763) | 0.001 | -0.031 | 0.05 | -0.068 | -0.023 | -0.062 | 0.029 | 0.052 | -0.019 | 0.012
UFM1 (UniProt P61960) | 0.021 | 0.004 | 0.178 | -0.062 | 0.146 |  | -0.056 | -0.043 | -0.037 | 0.158
TMEM41A (UniProt Q96HV5) | -0.023 | 0.139 | 0.137 |  | -0.001 | -0.044 | -0.138 | 0 | 0.025 | 0.065
TMEM9B (UniProt Q9NQ34) | -0.035 | -0.011 | 0.105 | 0.061 |  | -0.116 | -0.03 |  | 0.023 | -0.211
VWA8 (UniProt A3KMH1) | 0.01 | -0.058 | 0.093 | 0.025 | 0.066 | -0.038 | -0.038 | 0.094 | -0.041 | -0.221
UBA52 (UniProt P62987) | -0.065 | -0.02 | -0.909 (active) | 0.364 |  | 0.44 | 0.053 |  | 0.118 | -0.165
TTI2 (UniProt Q6NXR4) | -0.066 | -0.155 | 0.028 | 0.121 | -0.067 |  | 0.004 | 0.142 | 0.013 | -0.204
TRIP10 isoform 2 (UniProt Q15642) | 0.132 | 0.056 | -0.007 | 0.108 | 0.001 | 0.147 | 0.101 | -0.089 | -0.035 | 0.309
TRIM4 (UniProt Q9C037) | 0.114 | 0.045 | 0.037 | 0.061 |  | -0.023 | 0.023 |  | 0.092 | -0.033
TNPO3 (UniProt Q9Y5L0) | -0.028 | -0.151 | 0.025 | -0.124 | -0.008 | -0.143 | 0.087 | 0.046 | -0.046 | 0.008
TSC2 (UniProt P49815) | -0.09 | 0.065 | -0.139 | 0.218 |  | -0.091 | -0.172 |  | 0.09 | 0.012
UCHL5 isoform 3 (UniProt Q9Y5K5) | 0.039 | -0.458 | 0.058 | -0.05 |  |  | 0.219 |  | -0.067 | 0.02
TOM1L2 (UniProt Q6ZVM7) | 0.03 | 0.101 | 0.118 | 0.087 | 0.099 |  |  | 0.035 | 0.02 | 
USP3 (UniProt Q9Y6I4) | 0.065 | -0.131 | 0.043 | -0.26 | -0.008 | -0.246 | -0.003 | 0.155 | -0.023 | -0.04
XRCC1 (UniProt P18887) | 0 | 0.093 | 0.087 | 0.049 | 0.133 | -0.019 | -0.235 | -0.132 | -0.101 | 0.062
TRIM5 (UniProt Q9C035) | -0.032 |  | 0.037 | 0.148 | -0.109 |  | -0.096 | -0.127 |  | -0.821 (active)
